“And” between values parts separate entries of the source, which are not always exact repeats. Identical values can stand only once. Results filed as inconclusive are left out. Where a call stands in place of a potency, no number is given. Values without a mark were called inactive. The source made the active and inactive calls. The call rests on the fitted dose curve; in most records, active means well fitted curve in the direction sought with a large enough effect; inconclusive means small, poorly fitted or top-dose-only effect, or another doubt; inactive means no such curve, though single readings can be large; an effect the other way counts as inactive or inconclusive.
Legend:
[1] = test system: Zika virus NS2B-NS3 protease; test: Primary screen GU AMC qHTS for Zika virus inhibitors (AID 1347154); further: nearly all actives have a fitted effect of over 70% in size
Outline: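 Unlinked Zika NS2B hydrophilic domain–NS3 protease complex at 25 nM in 10 mM Tris-HCl pH 8.0, 0.01% Tween 20, with an AMC peptide substrate. Fluorescence change (340/450 nm) over 15 min at room temperature, normalized to controls, fitted to 4-parameter Hill.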

[2] = qHTS of pediatric cancer cell lines to identify multiple opportunities for drug repurposing: Confirmatory screen for Rh18 cells (AID 1347125); further: nearly all actives have a fitted effect of over 55% in size; further: potency means the concentration at half of the fitted maximal effect
Outline: (§1)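 Viability after 48 h compound treatment at 37C, 500-1,000 cells/well, read as ATP luminescence with CellTiter-Glo. Primary screens used 11-point (MIPE, 0.78 nM-46 µM) or 8-point (NPC, 0.59 nM-46 µM) final concentrations; follow-up screens used 11-point dilutions.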

[3] = molecular target: Furin (Homo sapiens) (UniProt P09958); test: Furin counterscreen qHTS for Zika virus inhibitors (AID 1347149); further: nearly all actives have a fitted effect of over 70% in size; further: potency means the concentration at half of the fitted maximal effect;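 on activity change, negative = inhibition: purified recombinant full-length human furin enzyme at 5 nM; fluorescence gain from furin cutting a BOC-RVRR-AMC peptide substrate over 15 min; top concentration of the series differs between compounds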
Sequence of Furin (Homo sapiens) (P09958 whole entry, looked up): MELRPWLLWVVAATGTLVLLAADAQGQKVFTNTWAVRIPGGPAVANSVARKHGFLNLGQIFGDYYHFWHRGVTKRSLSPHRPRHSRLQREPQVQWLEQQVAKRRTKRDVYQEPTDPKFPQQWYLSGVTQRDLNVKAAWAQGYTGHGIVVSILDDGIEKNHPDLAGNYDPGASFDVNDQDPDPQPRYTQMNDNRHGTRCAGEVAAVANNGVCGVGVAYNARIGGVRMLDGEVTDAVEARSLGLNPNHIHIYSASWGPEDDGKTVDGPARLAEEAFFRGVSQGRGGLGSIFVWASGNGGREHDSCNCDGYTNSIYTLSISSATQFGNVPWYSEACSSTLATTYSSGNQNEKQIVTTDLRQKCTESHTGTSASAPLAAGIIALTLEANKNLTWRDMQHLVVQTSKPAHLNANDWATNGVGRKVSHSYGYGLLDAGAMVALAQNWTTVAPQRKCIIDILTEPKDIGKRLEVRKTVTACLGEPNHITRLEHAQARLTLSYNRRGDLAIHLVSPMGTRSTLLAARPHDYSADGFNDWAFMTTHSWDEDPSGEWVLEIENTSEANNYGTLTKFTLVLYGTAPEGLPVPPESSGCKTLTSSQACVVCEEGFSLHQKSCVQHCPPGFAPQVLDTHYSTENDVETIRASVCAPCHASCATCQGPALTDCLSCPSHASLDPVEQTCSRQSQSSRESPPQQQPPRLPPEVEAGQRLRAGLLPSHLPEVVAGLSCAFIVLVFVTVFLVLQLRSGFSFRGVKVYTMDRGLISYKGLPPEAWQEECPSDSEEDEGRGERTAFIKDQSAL
Outline: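 Counterscreen measures cleavage of 2 microM BOC-RVRR-AMC, below its ~15 microM Km, by 5 nM full-length human furin at pH 7.0 after a 15-min compound preincubation. Inhibition derives from the 15-min fluorescence increase at 37C.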

[4] = Confirmatory screen GU Rhodamine qHTS for Zika virus inhibitors qHTS (AID 1347157); further: nearly all actives have a fitted effect of over 70% in size
Outline: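 Buffer 10 mM Tris-HCl pH 8.0, 0.01% Tween 20. Unlinked protease 25 nM; compound preincubation 15 min, RT, protected from light. Substrate Rhod110, 1.5 microM; ~15% conversion in 15 min.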

[5] = Confirmatory screen NINDS Rhodamine qHTS for Zika virus inhibitors (AID 1347161);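 further: purified Zika NS2B-NS3 protease with linked NS2B cofactor domain and Rhodamine110 peptide substrate; nearly all actives have a fitted effect of over 60% in size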
Outline: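 Purified linked NS2B-NS3 protease (NS2B hydrophilic domain joined to NS3 protease by flexible linker), 25 nM in 10 mM Tris-HCl pH 8.0, 0.01% Tween 20. Compounds titrated, 15 min preincubation at room temperature; 1.5 microM Rhodamine110 substrate, FITC fluorescence change over 15 min.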

[6] = Tertiary RLuc qRT-PCR qHTS assay for Zika virus inhibitors (AID 1347169); further: nearly all actives have a fitted effect of over 55% in size; further: potency means the concentration at half of the fitted maximal effect; on activity change, negative = inhibition: top concentration of the series differs between compounds
Outline: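 Luminescence read-out: live-cell Renilla luciferase substrate applied to infected Vero cells, signal measured after 1-1.5 hrs. Cells had received compound before ZIKV-RLuc (Cambodian strain, MOI 1-2) infection and were incubated 48-72 hrs at 37 degrees C.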

[7] = test system: Zika virus NS2B-NS3 protease (unlinked); test: Optimization of GU AMC qHTS for Zika virus inhibitors: Unlinked NS2B-NS3 protease assay (AID 1347151); further: nearly all actives have a fitted effect of over 80% in size
Outline: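 Fluorescence read-out (340 nm ex / 450 nm em) of AMC peptide cleavage, taken immediately and after 15 min at room temperature (~20% conversion). Enzyme was the unlinked NS2B–NS3 complex at 25 nM in Tris pH 8.0 buffer.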

[8] = molecular target: Lysine-specific demethylase 5B (Homo sapiens) (UniProt Q9UGL1); test: Optimization screen for KDM5B Histone Demethylases FDH coupled qHTS against the LOPAC library (AID 1347166); settings: KDM5B demethylation, FDH-coupled NADH fluorescence (FDH is formaldehyde dehydrogenase); at 57.5 µM (top of the series)
Sequence of Lysine-specific demethylase 5B (Homo sapiens) (Q9UGL1 whole entry, looked up): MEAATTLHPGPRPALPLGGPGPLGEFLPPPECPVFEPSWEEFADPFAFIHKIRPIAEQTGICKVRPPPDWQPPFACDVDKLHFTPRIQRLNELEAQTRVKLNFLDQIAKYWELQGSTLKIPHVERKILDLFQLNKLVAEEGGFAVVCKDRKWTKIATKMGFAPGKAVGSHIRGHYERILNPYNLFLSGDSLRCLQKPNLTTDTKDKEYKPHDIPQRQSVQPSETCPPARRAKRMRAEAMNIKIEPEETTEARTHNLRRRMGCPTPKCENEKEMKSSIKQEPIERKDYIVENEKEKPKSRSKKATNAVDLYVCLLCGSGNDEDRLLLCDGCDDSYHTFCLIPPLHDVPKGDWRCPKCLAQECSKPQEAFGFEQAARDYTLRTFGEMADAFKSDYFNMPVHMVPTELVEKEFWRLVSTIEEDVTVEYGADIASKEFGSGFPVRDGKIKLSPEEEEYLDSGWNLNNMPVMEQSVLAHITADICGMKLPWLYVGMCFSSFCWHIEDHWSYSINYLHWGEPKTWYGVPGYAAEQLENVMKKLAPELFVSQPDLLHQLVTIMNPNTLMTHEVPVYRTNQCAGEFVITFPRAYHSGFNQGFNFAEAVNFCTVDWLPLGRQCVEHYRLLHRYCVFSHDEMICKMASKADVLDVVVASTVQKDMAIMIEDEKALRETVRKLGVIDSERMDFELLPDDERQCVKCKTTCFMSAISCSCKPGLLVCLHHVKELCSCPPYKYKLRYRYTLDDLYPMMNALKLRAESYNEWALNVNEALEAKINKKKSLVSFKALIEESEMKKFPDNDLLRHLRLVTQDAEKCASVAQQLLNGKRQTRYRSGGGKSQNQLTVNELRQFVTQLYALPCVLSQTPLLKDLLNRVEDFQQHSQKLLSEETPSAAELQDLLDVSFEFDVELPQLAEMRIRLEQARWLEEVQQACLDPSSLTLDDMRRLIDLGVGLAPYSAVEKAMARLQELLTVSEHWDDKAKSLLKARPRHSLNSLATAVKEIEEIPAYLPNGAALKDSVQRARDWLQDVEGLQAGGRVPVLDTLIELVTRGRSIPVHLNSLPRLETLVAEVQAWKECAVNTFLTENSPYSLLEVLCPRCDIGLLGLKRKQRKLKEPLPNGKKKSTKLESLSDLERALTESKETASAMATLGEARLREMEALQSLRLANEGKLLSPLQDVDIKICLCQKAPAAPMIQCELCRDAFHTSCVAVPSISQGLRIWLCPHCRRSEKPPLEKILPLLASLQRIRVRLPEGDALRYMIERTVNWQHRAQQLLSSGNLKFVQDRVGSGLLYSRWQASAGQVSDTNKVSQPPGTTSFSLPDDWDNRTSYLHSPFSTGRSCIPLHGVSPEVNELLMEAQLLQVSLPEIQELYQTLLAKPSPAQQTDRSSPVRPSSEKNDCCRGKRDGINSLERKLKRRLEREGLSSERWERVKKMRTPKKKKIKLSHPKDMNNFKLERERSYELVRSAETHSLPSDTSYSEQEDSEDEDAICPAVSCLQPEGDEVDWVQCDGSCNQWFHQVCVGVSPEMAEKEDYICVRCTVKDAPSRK
Outline: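 KDM5BDeltaAP (200nM final) in 50mM HEPES pH 7.5, 0.01% Tween-20 was preincubated with compound for 10 min at room temperature. A substrate mix of 12.5uM H3K4Me3, 25uM a-ketoglutarate, ascorbate, Fe2+, NAD+ and formaldehyde dehydrogenase was then added. NADH fluorescence (340/450 nm) was read initially and after 30 min.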

[9] = qHTS of pediatric cancer cell lines to identify multiple opportunities for drug repurposing: Confirmatory screen for OHS-50 cells (AID 1347128); further: nearly all actives have a fitted effect of over 55% in size; further: potency means the concentration at half of the fitted maximal effect
Outline: as §1

[10] = qHTS of pediatric cancer cell lines to identify multiple opportunities for drug repurposing: Confirmatory screen for Rh30 cells (AID 1347126); further: nearly all actives have a fitted effect of over 55% in size; further: potency means the concentration at half of the fitted maximal effect
Outline: as §1

[11] = test system: Zika virus NS2B-NS3 protease (linked construct); test: Confirmatory screen NINDS AMC qHTS for Zika virus inhibitors (AID 1347152); further: potency means the concentration at half of the fitted maximal effect; nearly all actives have a fitted effect of over 70% in size
Outline: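 Linked NS2B-NS3 1 nM, Tris pH 8.0/0.01% Tween 20; cpd 15 min RT dark; + Nle-KRR-AMC 10 µM (Km 18.3 µM); read 0 and 15 min, 340/450 nm; %inh vs controls, 4-param Hill.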

[12] = Vero cells viability qHTS for Zika virus inhibitors (AID 1347167)
Outline: (§2)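 qHTS titration; 24-48 h compound exposure, 37 degrees C/5% CO2; DMEM, 4% FBS; CellTiter Glo ATP luminescence.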

[13] = HepG2 cells viability qHTS for Zika virus inhibitors (AID 1347168)
Outline: as §2

[14] = qHTS of pediatric cancer cell lines to identify multiple opportunities for drug repurposing: Confirmatory screen for SK-N-SH cells (AID 1347129);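 further: potency means the concentration at half of the fitted maximal effect; cells exposed to compound for 48 h before viability read; nearly all actives have a fitted effect of over 60% in size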
Outline: as §1

CCCOc1ccc(C(=O)OCCN(CC)CC)cc1N
Potency [1]: inactive

CCCN[C@H]1CCc2nc(N)sc2C1
Potency [1]: inactive

COc1ccc(-c2ccc3cc(C(=O)O)ccc3c2)cc1C12CC3CC(CC(C3)C1)C2
Potency [2]: inactive | Potency [3]: inactive | Potency [1]: inactive | outcome [4]: inactive | Potency [5]: inactive | activity change, negative = inhibition [6]: -1.33% [at 5.25 µM]

CCN(CC)CCn1c(=O)c(Cc2ccc(OC)cc2)nc2ccccc21
Potency [7]: inactive | Potency [1]: inactive | activity, negative = inhibition [8]: -17%

C[C@@H]1C[C@H]2[C@@H]3CCC4=CC(=O)C=C[C@]4(C)[C@@]3(Cl)[C@@H](O)C[C@]2(C)[C@@]1(OC(=O)c1ccco1)C(=O)CCl
Potency [2]: 20.8 µM (active) | Potency [9]: 11.7 µM (active) | Potency [1]: inactive

CCN1CCCC1CNC(=O)c1cc(S(N)(=O)=O)ccc1OC (configuration not stated)
Potency [7]: inactive | Potency [1]: inactive | activity, negative = inhibition [8]: 2.22%

CC(=O)[C@H]1CC[C@H]2[C@@H]3CCC4=CC(=O)CC[C@]4(C)[C@H]3CC[C@]12C
Potency [2]: 23.3 µM (active) | Potency [9]: 26.1 µM (active) | Potency [7]: inactive | Potency [1]: inactive | activity, negative = inhibition [8]: -4.17%

CCN(C)C(=O)Oc1cccc([C@H](C)N(C)C)c1
Potency [1]: inactive

CN1CCCC(n2nc(Cc3ccc(Cl)cc3)c3ccccc3c2=O)CC1 (configuration not stated)
Potency [10]: inactive | Potency [1]: inactive

CCCCS(=N)(=O)CCC(N)C(=O)O (configuration not stated)
Potency [7]: inactive | Potency [1]: inactive | activity, negative = inhibition [8]: -3.95%

CC1=C(C(=O)O)N2C(=O)[C@@H](NC(=O)C(N)c3ccccc3)[C@H]2SC1 (some centres not stated)
Potency [7]: inactive | Potency [1]: inactive | activity, negative = inhibition [8]: -17.9%

O=C(O)c1cccnc1
Potency [1]: inactive

Cc1ncc([N+](=O)[O-])n1CCO
Potency [1]: inactive

CCN(CC)CC#CCOC(=O)C(O)(c1ccccc1)C1CCCCC1 (configuration not stated)
Potency [7]: inactive | Potency [1]: inactive | activity, negative = inhibition [8]: -11%

O=C(O)c1cn(C2CC2)c2cc(N3CCNCC3)c(F)cc2c1=O
Potency [3]: 24.1 µM (active) | Potency [11]: 24.1 µM (active) | Potency [12]: inactive | Potency [13]: inactive | Potency [6]: inactive

N=C(N)c1ccc(OCCCCCOc2ccc(C(=N)N)cc2)cc1
Potency [2]: inactive | Potency [9]: inactive | Potency [1]: inactive

CCn1cc(C(=O)O)c(=O)c2cc(F)c(N3CCNCC3)cc21
Potency [3]: 17.1 µM (active) | Potency [11]: 27.1 µM (active) | Potency [12]: inactive | Potency [13]: inactive | Potency [6]: inactive

Nc1nc(=S)c2[nH]cnc2[nH]1
Potency [2]: 13.1 µM (active) | Potency [9]: 928 nM (active) and 414 nM (active) | Potency [3]: inactive | Potency [7]: inactive | Potency [1]: inactive | Potency [12]: inactive | Potency [13]: inactive | Potency [6]: 4.15 µM (active) and 3.3 µM (active)

COc1cc(NCc2ccc3nc(N)nc(N)c3c2C)cc(OC)c1OC
Potency [10]: 4.65 µM (active) | Potency [9]: 3.69 µM (active) | Potency [14]: 4.69 µM (active) | Potency [3]: 17.1 µM (active) | Potency [11]: 24.1 µM (active) | Potency [5]: inactive | Potency [12]: inactive

O=C(O)CSCC(=O)NC1CCSC1=O (configuration not stated)
Potency [1]: inactive

NC(=O)c1ccc2[nH]ccc2c1
activity, negative = inhibition [8]: -16.4%

N[C@@H](Cc1ccc(O)c(O)c1)C(=O)O
activity, negative = inhibition [8]: 0.726%

— PubChem BioAssay (NCATS)
